Article PMC4081100, “A DNA-binding-site landscape and regulatory network analysis for NAC transcription factors in Arabidopsis thaliana”

molecular target: T1, GST-NST2(1-184) (Arabidopsis thaliana, UniProt Q9M274 1-184); test: universal protein binding microarray (PBM); transcription factors of Arabidopsis thaliana; high values mean tight binding; conditions: protein: recombinant; tags: GST; chain copies: 2; dsDNA, one strand shown
T1 sequence: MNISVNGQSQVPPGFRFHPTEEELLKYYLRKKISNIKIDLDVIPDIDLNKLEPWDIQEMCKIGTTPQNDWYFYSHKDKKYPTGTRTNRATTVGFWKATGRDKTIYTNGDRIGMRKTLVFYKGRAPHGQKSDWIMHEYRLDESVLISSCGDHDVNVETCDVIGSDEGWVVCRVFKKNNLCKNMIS
Outline: (§1)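 GST-tagged NAC-domain, full-length or DNA-binding-domain proteins were induced in cells, with zinc acetate added for zinc-finger proteins. They were purified on glutathione–Sepharose 4B and quantified by A280 or anti-GST western blot. Each was applied at 200 to 500 nM final, in duplicate, to custom all-10-mer Agilent 4 × 180K arrays made double-stranded by primer extension, with gapped and ungapped 8-mers scored. Binding is the normalised enrichment score (E-score).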

Row | Sequence | binding signal [E-score]
1 | AGGGTAAT | 0.0716
2 | AATTGACC | 0.0795
3 | AGTCAACG | 0.114
4 | AGGGAAAT | 0.0566
5 | CATTTGAC | 0.0611
6 | AAAAAGTC | 0.122
7 | ATTGACTG | 0.0623
8 | AGGAAACT | 0.125

molecular target: T2, GST-NTL8 NAC domain (Arabidopsis thaliana, UniProt Q9XIN7 14-156); test: as above; conditions: protein: recombinant; tags: GST; chain copies: 2; dsDNA, one strand shown
T2 sequence: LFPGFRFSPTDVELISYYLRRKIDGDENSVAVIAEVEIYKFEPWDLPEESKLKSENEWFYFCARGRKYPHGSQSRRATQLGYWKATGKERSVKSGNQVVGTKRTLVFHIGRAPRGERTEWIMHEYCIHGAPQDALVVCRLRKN
Outline: as §1

Row | Sequence | binding signal [E-score]
9 | GACCGGAA | 0.0847
10 | AGAGGTAA | 0.427
11 | AGGGTAAT | 0.441
12 | ATTCCCTC | 0.421
13 | AGTCAAAG | 0.0881
14 | AATTGACC | 0.0822
15 | AGAAAGTC | 0.0673
16 | AGGGAAAT | 0.406
17 | GAAGTCAA | 0.0673
18 | AAAAAGTC | 0.0525
19 | ATTGACTG | 0.0613
20 | AAGGTCAG | 0.0579
21 | AGGAAACT | 0.426

molecular target: T3, GST-VND3 NAC domain (Arabidopsis thaliana, UniProt Q9FH59 12-162); test: as above; conditions: protein: recombinant; tags: GST; chain copies: 2; dsDNA, one strand shown
T3 sequence: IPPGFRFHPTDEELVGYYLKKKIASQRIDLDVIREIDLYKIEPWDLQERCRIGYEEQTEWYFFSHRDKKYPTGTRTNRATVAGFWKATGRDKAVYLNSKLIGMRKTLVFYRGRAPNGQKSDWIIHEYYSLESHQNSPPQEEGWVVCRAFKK
Outline: as §1

Row | Sequence | binding signal [E-score]
22 | ATTTTGAC | 0.101
23 | TAGTCAGA | 0.065
24 | AGAGGTAA | 0.0836
25 | AGGGTAAT | 0.121
26 | TAGTCAAA | 0.105
27 | ATAAGTCA | 0.105
28 | TAGGTCAA | 0.0723
29 | TTAGTCAA | 0.11
30 | ATTAGTCA | 0.135
31 | CATTGACG | 0.08
32 | ATGTTGAC | 0.0635
33 | AATTGACC | 0.115
34 | AGTCAACG | 0.115
35 | GGTCATAC | 0.115
36 | TATGGTCA | 0.0521
37 | AGAAAGTC | 0.0756
38 | AGGGAAAT | 0.0592
39 | CATTTGAC | 0.105
40 | AAAAAGTC | 0.0942
41 | AATTTGAC | 0.0556
42 | AAGGTCAG | 0.0582

molecular target: T4, GST-VND7 NAC domain (Arabidopsis thaliana, UniProt Q9C8W9 9-158); test: as above; conditions: protein: recombinant; tags: GST; chain copies: 2; dsDNA, one strand shown
T4 sequence: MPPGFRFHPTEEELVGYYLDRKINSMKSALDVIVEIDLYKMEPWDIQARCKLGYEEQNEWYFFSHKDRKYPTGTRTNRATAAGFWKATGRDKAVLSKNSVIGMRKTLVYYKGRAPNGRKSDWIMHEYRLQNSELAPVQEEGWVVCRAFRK
Outline: as §1

Row | Sequence | binding signal [E-score]
43 | GTCAATAA | 0.112
44 | AAGTTGAC | 0.0703
45 | AGTCTTTG | 0.125
46 | GACCGGAA | 0.0568
47 | AGCTTGAC | 0.099
48 | AGTCAAAT | 0.152
49 | AGTCTGAC | 0.0919
50 | ATTCCCTC | 0.0536
51 | AGGTCAGC | 0.078
52 | AGTCAAAG | 0.0935
53 | GAAGTCAA | 0.0707
54 | ATTGACTG | 0.05
55 | AGGAAACT | 0.131

molecular target: GST-WRKY1(266-371) (Arabidopsis thaliana, UniProt Q9SI37 266-371); test: as above; conditions: protein: recombinant; tags: GST; dsDNA, one strand shown
Outline: as §1

GST-WRKY1(266-371), sequence (Q9SI37 266-371): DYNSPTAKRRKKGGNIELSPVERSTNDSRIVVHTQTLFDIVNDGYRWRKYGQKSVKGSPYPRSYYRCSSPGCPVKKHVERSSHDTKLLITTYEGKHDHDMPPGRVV

Row | Sequence | binding signal [E-score]
56 | GAGTCAGC | 0.418
57 | GCGGTCAA | 0.487
58 | ATTTTGAC | 0.461
59 | GTCAATAA | 0.457
60 | TAGTCAGA | 0.428
61 | AAGTTGAC | 0.476
62 | AGTCTTTG | 0.424
63 | GACCGGAA | 0.404
64 | AGCTTGAC | 0.447
65 | TGACCCAA | 0.419
66 | AGTCAAAT | 0.476
67 | AGTCTGAC | 0.422
68 | TAGTCAAA | 0.477
69 | ATAAGTCA | 0.443
70 | AGGTCAGC | 0.451
71 | TAGGTCAA | 0.482
72 | TTAGTCAA | 0.481

Row | Sequence | binding signal [E-score]
73 | ATTAGTCA | 0.404
74 | CATTGACG | 0.411
75 | AGTCAAAG | 0.486
76 | ATGTTGAC | 0.474
77 | AATTGACC | 0.47
78 | AGTCAACG | 0.494
79 | GGTCATAC | 0.421
80 | TATGGTCA | 0.428
81 | AGAAAGTC | 0.407
82 | GAAGTCAA | 0.482
83 | CATTTGAC | 0.462
84 | AAAAAGTC | 0.426
85 | CCGGGTCA | 0.443
86 | ATTGACTG | 0.465
87 | AATTTGAC | 0.451
88 | AAGGTCAG | 0.425
